# Source: PubChem (several laboratories)
# TWEAK-Fn14 inh: inhibitors of TWEAK-Fn14 interaction signaling; TWEAK-stimulated Fn14 reporter cells, luciferase luminescence, 8 h; inhibition, % at 10 µM; 360,000 tested, 2% active; in the data active means inhibition above about 50%
# HSF1 inhib: HSF1 inhibition; NIH3T3-HGL HSE-luciferase, MG132-induced, luminescence 8 h; stronger effect = lower value; activity change, negative = inhibition, % at 7.5 µM (by protocol); 300,000 tested, 0.77% active; AID 2098;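 active means more than half of replicate wells show activity change below -50%, luminescence cut by over half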;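 further: luciferase reports HSF-1 transcriptional activity via heat shock element; 0% = median of DMSO wells and -100% = zero luminescence signal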
# HSP90 inh: HSP90 refolding inhibition in rabbit reticulocyte lysate. inhibition, % at 5.6 µM. 290,000 tested, 0.91% active. luciferase refolding luminescence, 3 h;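 active means inhibition above the screen-wide mean plus 3 SD, computed separately per campaign, cut at about 16% in these data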;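 further: 0% = DMSO wells and 100% = 60 µM geldanamycin wells; inhibitors lower the luminescence because luciferase stays unfolded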
# HSF-1 act: increases HSF-1 driven luciferase reporter signal; 300,000 tested, 1.7% active; activation, % at 9 µM; NIH3T3-HGL HSF-1 luciferase reporter, MG132, 8 h; 100% = twice DMSO control signal;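 active means mean replicate activation of at least 50% with a set share of replicates each reaching 50%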;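 further: 0% = median of the neutral control wells and 100% = twice that signal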
# LMP1 NFkB inh: Epstein-Barr LMP1 NF-kappaB reporter inhibition. LMP1-induced NF-kappaB luciferase reporter cells, luminescence. inhibition, % at 12.5 µM. 350,000 tested, 0.69% active. AID 504558; in the data active means inhibition above about 41%;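 further: 0% = neutral control wells and 100% = reference inhibitor control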
# TROY signal inh: blocks TROY-dependent signaling in reporter cells. AID 1347056. Q293 LMP1-TROYcd NF-kB luciferase reporter, 4 h. 360,000 tested, 0.98% active. inhibition, % at 10 µM;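 active means compounds whose plate-normalised and pattern-corrected inhibition of the luciferase reporter signal at the single screening dose is 50% or more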
# Active calls of the source: *; ? = inconclusive; . = not tested or not shown. Compounds with a hit are over-represented: about 4.7% of the library has one in this group of screens.
SMILES,TWEAK-Fn14 inh,HSF1 inhib,HSP90 inh,HSF-1 act,LMP1 NFkB inh,TROY signal inh
CC(N)c1csc(Nc2nccc(C(F)(F)F)n2)n1 (stereo not given),8.1,.,.,.,.,19.6
Cc1cc(O)c(C(=O)/C=C/c2cccc([N+](=O)[O-])c2)c(=O)o1,-18.9,2.7,0.7,-11.2,-6.0,-1.9
COc1ccc(NC(=O)CCSc2ccc(C)cc2)cc1S(=O)(=O)Nc1ccccc1Cl,13.6,7.0,1.5,6.4,-10.3,29.9
Cc1noc(C)c1COC(=O)c1cccc(S(=O)(=O)N2c3ccccc3CC2C)c1 (stereo not given),52.8*,2.0,6.2,9.2,10.3,18.7
CCCNC(=S)NC1CC2CCCC(C1)N2Cc1ccc(F)cc1 (stereo not given),21.1,-61.3*,6.2,-68.9,-4.4,1.9
CN(C)c1cccc(C(=O)OCC(=O)Nc2ccccc2-c2ccccc2)c1,-2.1,3.0,-0.8,5.3,0.8,20.8
Cc1cc(NCc2ccccn2)n2ncc(-c3ccc(Cl)cc3)c2n1,-22.0,27.8,2.0,52.5*,-27.0,-19.4
Cc1cn(-c2cc(C(=O)Nc3ccc(C)c(NC(=O)N4CCNC4=O)c3)cc(C(F)(F)F)c2)cn1,-18.8,-20.7,.,-30.0,13.7,7.2
C/C(=N\Nc1ccc(C(F)(F)F)cc1[N+](=O)[O-])C(C)C,-14.3,-8.0,-4.7,-1.0,66.5*,4.1
C=CCn1c(O)c(N=NC(=S)Nc2ccccc2F)c2cc(S(=O)(=O)N3CCOCC3)ccc21,-8.3,9.5,10.8,35.7,51.9*,-4.8
Cc1ccc(S(=O)(=O)Nc2ccc(Nc3nccn4c(-c5ccc6ccccc6c5)cnc34)cc2)cc1,-9.2,.,.,.,.,-39.1
O=C(Cn1ncc2ccccc2c1=O)Nc1cccc(C(F)(F)F)c1,4.1,.,.,.,-1.4,-2.2
O=c1c(-c2ccc3c(c2)OCCO3)coc2cc(O)cc(O)c12,-1.6,25.6,2.5,71.1*,-36.9,-37.5
Cc1ccc(S(=O)(=O)/N=C2\C=C(NS(=O)(=O)c3ccccc3)C(=O)c3ccccc32)cc1,5.8,.,.,.,-15.3,-27.2
O=C(Nc1ncc(Cc2ccccc2Cl)s1)C1CCCO1 (stereo not given),-46.1,35.4,-1.8,74.8*,-30.3,-27.8
c1ccc(Cn2ncc3c(N4CCN(c5ccccc5)CC4)ncnc32)cc1,64.0*,.,.,.,.,72.2*
O=C1NC(Cc2ccccc2)C(=O)N1Cc1cc([N+](=O)[O-])cc2c1OCOC2 (stereo not given),-0.6,-0.4,2.8,5.8,55.2*,-3.4
CCc1ccc(NC(=O)c2nc(S(=O)(=O)Cc3ccccc3)ncc2Cl)cc1,85.9*,?,0.2,-70.1,23.1,78.8*
Nn1c(SCC(=O)N2CCCC2)nnc1C1CCCCC1,-35.8,.,.,.,-1.0,-11.9
COc1cccc(-c2nnc(SC(C(=O)c3c[nH]c4ccccc34)c3ccccc3)n2C)c1 (stereo not given),50.8*,8.0,1.2,15.8,7.8,25.1
CC(=O)Oc1cccc(C(=O)Nc2ccc3c(c2)C(=O)N(CC2CCCO2)C3=O)c1 (stereo not given),-33.5,37.7,-1.6,71.8*,1.4,-39.5
O=C(CCN1C(=O)/C(=C/c2ccccc2F)SC1=S)NCCCN1CCOCC1,50.4*,-9.8,-1.9,8.2,12.6,6.1
COC(=O)c1[nH]c2cccc(Cl)c2c1NC(=O)CN(C)C1CCCCC1,94.8*,.,-0.4,.,3.3,-2.2
CC1=C(C(=O)N2CCOCC2)CC(CC(=O)NCCCN(C)C)C(=O)N1CCCN1CCCC1=O (stereo not given),5.6,.,.,.,.,18.4
O=C(Nc1nc(-c2ccco2)c(-c2ccco2)s1)C1CC(=O)N(c2ccc3c(c2)OCCO3)C1 (stereo not given),80.5*,-1.6,2.5,-14.8,11.0,29.4
SMILES,TWEAK-Fn14 inh,HSF1 inhib,HSP90 inh,HSF-1 act,LMP1 NFkB inh,TROY signal inh
CC(NC(=O)Cn1cnc([N+](=O)[O-])n1)c1ccccc1 (stereo not given),-1.5,-10.3,16.3*,2.3,0.8,-2.0
S=C(NCCCc1ccccc1)NC1CCCCC1,-11.0,3.5,-1.0,4.2,-7.6,-51.1
CCNC(=O)C1CCCN(C(=O)c2ccc3c(c2)OCO3)CC1 (stereo not given),5.8,.,.,.,.,-5.3
COC(=O)c1sccc1NC(=O)Nc1ccccc1F,-8.1,22.3,-3.2,58.3*,-2.0,4.1
COc1cccc(OCc2cc(C(=O)N(C)CCOc3ccc(C)cc3)no2)c1,-34.6,34.2,8.7,57.1*,-24.3,-14.0
CC1(C)CC2(C)OC2C2(C1)N=NC(=Nc1ccccc1)O2 (stereo not given),28.2,.,.,.,.,-15.6
S=C(NCc1ccccn1)NN=Cc1ccccn1,45.4,.,.,.,61.0*,26.6
Cc1ccc(NCCN(C)C)c2c(=O)c3cc(O)ccc3sc12,-116.4,.,.,.,44.5*,-75.6
CC1(C(=O)NS(=O)(=O)c2ccc(Br)cc2)CCN1C(=O)c1cccc(F)c1 (stereo not given),3.9,.,.,.,.,8.3
COc1ccc(-c2csc(NC(=O)C3CC(=O)N(Cc4ccccc4)C3)n2)cc1OC (stereo not given),89.2*,-2.5,-0.5,-3.2,8.2,8.6
COc1cc(OC)c(C(=O)C=Cc2ccc(OC)c(OC)c2)c(OC)c1,-6.3,.,.,.,5.5,8.5
CC(=O)c1ccc(-c2nc3c4ccccc4ccn3c2C(C)=O)o1,-32.5,-3.7,-0.2,8.9,77.3*,30.0
Fc1cccc(Cc2c(-c3ccc(Cl)cc3)nc3c(Cl)cc(C(F)(F)F)cn23)c1,26.1,.,.,.,.,38.0
O=C(C1=C(c2ccccc2)C(=O)c2ccccc2C1=O)c1ccccc1,96.9*,54.7,74.1*,81.5*,89.8*,62.0*
Cc1ccc(C(=O)N/C(=C\c2sccc2C)C(=O)NCc2ccncc2)cc1,13.6,0.0,-5.3,5.4,-0.8,-7.5
COc1ccc(N2CCN(c3nc(NCCc4ccc(OC)c(OC)c4)nc(OC)n3)CC2)cc1,38.1,-0.4,-0.2,15.9,13.3,57.0*
COc1ccc(C2CC(O)(c3ccccc3)Oc3cc(OC)c(OC)c(OC)c32)cc1 (stereo not given),4.7,-3.7,.,3.7,-0.9,-3.5
Nc1c(S(=O)(=O)c2cccs2)c2nc3ccccc3nc2n1CCc1ccccc1,.,13.9,5.9,30.2,.,.
CCSc1ncc(Cl)c(C(=O)Nc2ccccc2C)n1,-5.4,9.6,-3.4,54.7*,4.3,-5.7
Cc1ccc(S(=O)(=O)N2CCCC2)cc1[N+](=O)[O-],14.1,-4.2,3.3,2.4,2.8,-7.3
Nc1cc(OC(=O)c2ccco2)nn1S(=O)(=O)c1ccc(F)cc1,-15.7,2.1,0.3,8.4,-0.3,-19.0
Clc1ccc(-c2ccnc(Oc3cc(Cl)ccc3Cl)n2)cc1,22.5,5.1,0.8,10.6,3.9,4.5
Cc1noc(C)c1C(=O)N1CCC1(C)C(=O)NS(=O)(=O)c1ccccc1Cl (stereo not given),2.0,.,.,.,.,-15.7
CCOc1ccc(NC(=O)CN2C(=O)NC(CCc3ccccc3)C2=O)cc1OCC (stereo not given),-7.6,-1.0,.,-1.0,-5.9,-4.0
